PubChem BioAssay AID2284075 (EPA ToxCast)
The source made the active and inactive calls. How the source made its calls: active means hit-call score of the fitted dose curve at least 0.9, where 1 is the maximum; inactive means score below 0.9.

Target: human Aurora-A (AURKA) Other Protein Kinase, AURKA (gene 6790) (UniProt O14965)
Assay: ERF_FR_ENZ_hAURKA: Eurofins (ERF) Enzymatic Radiometric [10 uM ATP] KinaseProfiler LeadHunter Assay for human Aurora-A (AURKA) Other Protein Kinase
Procedure: ERF_FR_ENZ_hAURKA is a biochemical, single-readout assay that uses extracted gene-proteins in a cell-free assay. Measurements were taken 0.25 hour after chemical dosing in a 96-well plate. See Aurora-A Human Other Protein Kinase Enzymatic LANCE Assay [Km ATP], Cerep.ERF_FR_ENZ_hAURKA is an assay component calculated from the ERF_FR_ENZ_hAURKA assay. It is designed to measure enzyme activity using a type of enzyme reporter as detected by fluorescence intensity with LANCE technology.Data from the assay component ERF_FR_ENZ_hAURKA was analyzed at the assay endpoint, ERF_FR_ENZ_hAURKA, in the positive analysis fitting direction relative to DMSO as the negative control and baseline of activity. Using a type of enzyme reporter, loss-of-signal activity can be used to understand changes in enzymatic activity as they relate to gene AURKA. To generalize the intended target to other relatable targets, this assay endpoint is annotated to the kinase intended target family, where the subfamily is serine/threonine kinase.
Aurora-A (h) is incubated with 8 mM MOPS pH 7.0, 0.2 mM EDTA, 200 uM LRRASLG (Kemptide), 10 mM MgAcetate and [gamma-33P]-ATP (specific activity and concentration as required). The reaction is initiated by the addition of the Mg/ATP mix. After incubation for 40 minutes at room temperature, the reaction is stopped by the addition of phosphoric acid to a concentration of 0.5%. […]

human Aurora-A (AURKA) Other Protein Kinase, AURKA (gene 6790), sequence (O14965 whole entry, looked up): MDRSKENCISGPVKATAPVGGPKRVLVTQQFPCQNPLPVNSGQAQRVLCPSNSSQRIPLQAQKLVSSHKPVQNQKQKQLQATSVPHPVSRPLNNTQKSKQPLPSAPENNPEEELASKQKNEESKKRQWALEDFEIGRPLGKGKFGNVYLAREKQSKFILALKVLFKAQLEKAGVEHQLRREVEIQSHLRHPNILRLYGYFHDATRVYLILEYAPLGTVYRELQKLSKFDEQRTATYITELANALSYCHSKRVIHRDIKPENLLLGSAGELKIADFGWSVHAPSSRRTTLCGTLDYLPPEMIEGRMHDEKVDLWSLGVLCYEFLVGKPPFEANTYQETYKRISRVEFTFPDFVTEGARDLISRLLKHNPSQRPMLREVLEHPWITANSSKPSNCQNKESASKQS

Question: O=C(/C=C/c1ccc(O)cc1)CC(=O)/C=C/c1ccc(O)cc1 was tested. Which outcome did it give?
Answer: inactive
